The values that follow come from PubChem BioAssay (Tox21).

Molecules are shown by their SMILES. Where “and” joins values, the source holds several entries; their conditions need not be identical. Identical values can stand only once. Records with an inconclusive call do not appear. A structure can be active in one record and inactive in another. Calls of active or inactive are those of the source. The call rests on the fitted dose curve; in most records, active means well fitted curve in the direction sought with a large enough effect in the repeat runs; inconclusive means weak or mixed curves; inactive means no such curve, though single readings can be large; an effect the other way counts as inactive or inconclusive.

Test [1] in a line: qHTS RealTime-Glo MT Cell Viability Assay in HEK293 cells - 40 hour (AID 1224874). Further: nearly all actives have a fitted effect of over 50% in size. Further: potency means the concentration at half of the fitted maximal effect. As to conditions: RealTime-Glo luminescence; max response: stronger effect = lower value. In a few lines: (§1)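 Luminescence readout at each listed time point; HEK293, 600 cells/well, RealTime-Glo MT reagent added with cells; compounds pinned (23 nL in DMSO) after 5 h at 37 C; continuous culture at 37 C.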
A short description of test [2]: A CellTox Green Cytotoxicity Assay to monitor cytotoxicity in HEK293 cells - 24 hour (AID 1224875). Further: series mostly up to about 77 µM; nearly all actives have a fitted effect of over 45% in size. An outline of the steps:
(§2)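 Read-out: fluorescence of a cell-impermeant cyanine dye staining DNA of dead cells, proportional to cytotoxicity. HEK293, 600 cells/well with reagent, compound (23 nL DMSO) added after 5 h; reads at 0, 8, 16, 24, 32, 40 h.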

Test [3] in a line: qHTS RealTime-Glo MT Cell Viability Assay in HepG2 cells - 32 hour (AID 1224877). Further: nearly all actives have a fitted effect of over 55% in size. Further: potency means the concentration at half of the fitted maximal effect. An outline of the steps: (§3)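 HepG2 suspension premixed with RealTime-Glo reagents is plated at 600 cells per well and left 5 h at 37 C/5% CO2. Compounds in DMSO then go in, and bioluminescence reflecting viable cell number is recorded over 40 h.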
A general note: In qHTS, concentration-response curves come from the screen itself.

Test [4] is described as follows: A CellTox Green Cytotoxicity Assay to monitor cytotoxicity in HepG2 cells - 24 hour (AID 1224878). Further: nearly all actives have a fitted effect of over 45% in size. An outline of the steps:
(§4)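 HepG2, 600 cells/well premixed w/ CellTox Green; 5 h settle, 37 C/5% CO2; pintool cpd add (DMSO); 37 C, 40 h; fluorescence read at 0, 8, 16, 24, 32, 40 h.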

Test [5] is described as follows: A CellTox Green Cytotoxicity Assay to monitor cytotoxicity in HepG2 cells - 40 hour (AID 1224879). Further: nearly all actives have a fitted effect of over 40% in size. An outline of the steps: as §4
Test [6] is described as follows: qHTS RealTime-Glo MT Cell Viability Assay in HEK293 cells - 0 hour (AID 1224880). Further: top concentration of the series differs between compounds; nearly all actives have a fitted effect of over 45% in size. In a few lines: as §1
A short description of test [7]: A CellTox Green Cytotoxicity Assay to monitor cytotoxicity in HEK293 cells - 32 hour (AID 1224881). Further: nearly all actives have a fitted effect of over 40% in size. Further: potency means the concentration at half of the fitted maximal effect. An outline of the steps: as §2
Test [8] is described as follows: A CellTox Green Cytotoxicity Assay to monitor cytotoxicity in HepG2 cells - 0 hour (AID 1224882). Further: nearly all actives have a fitted effect of over 35% in size. In a few lines:
as §4

Test [9] in a line: A CellTox Green Cytotoxicity Assay to monitor cytotoxicity in HepG2 cells - 32 hour (AID 1224883). Further: nearly all actives have a fitted effect of over 50% in size. In a few lines: as §4
Test [10] can be described thus: A CellTox Green Cytotoxicity Assay to monitor cytotoxicity in HEK293 cells - 8 hour (AID 1224884). Further: nearly all actives have a fitted effect of over 35% in size. An outline of the steps:
as §2

The nature of test [11]: qHTS RealTime-Glo MT Cell Viability Assay in HepG2 cells - 16 hour (AID 1224885). Further: nearly all actives have a fitted effect of over 50% in size. In a few lines:
as §3

A short description of test [12]: qHTS RealTime-Glo MT Cell Viability Assay in HEK293 cells - 24 hour (AID 1224886). Further: nearly all actives have a fitted effect of over 50% in size. Further: potency means the concentration at half of the fitted maximal effect. In a few lines: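 Reads taken at 0, 8, 16, 24, 32 and 40 h from the same wells. HEK293 cells (600/well) carried RealTime-Glo reagents from seeding, with compound added after a 5 h settle at 37 C.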
A short description of test [13]: qHTS RealTime-Glo MT Cell Viability Assay in HEK293 cells - 8 hour (AID 1224887). In a few lines:
as §1

Test [14] in a line: A CellTox Green Cytotoxicity Assay to monitor cytotoxicity in HEK293 cells - 16 hour (AID 1224888). Further: nearly all actives have a fitted effect of over 35% in size. An outline of the steps:
as §2

The nature of test [15]: qHTS RealTime-Glo MT Cell Viability Assay in HepG2 cells - 0 hour (AID 1224889). Further: nearly all actives have a fitted effect of over 50% in size. An outline of the steps: as §3
The nature of test [16]: qHTS assay to identify small molecule antagonists of the estrogen receptor alpha (ER-alpha) signaling pathway using the BG1 cell line in the presence of 0.1 nM 17-beta-estradiol - cell viability counter screen (AID 1259241). Further: nearly all actives have a fitted effect of over 40% in size. An outline of the steps: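 In this screen, hormone-deprived VM7Luc4E2 cells were seeded at 4,000 per well, dosed with compound and 0.1 nM estradiol final, and incubated 22 hr at 37C and 5% CO2; fluorogenic live-cell protease signal reported viability.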

Test [17] can be described thus: qHTS assay to identify small molecule antagonists of the androgen receptor (AR) signaling pathway using the MDA cell line in the presence of 0.5 nM R1881 - cell viability counter screen (AID 1259242). Further: nearly all actives have a fitted effect of over 45% in size. Further: potency means the concentration at half of the fitted maximal effect. An outline of the steps: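 Live-cell protease fluorescence, CellTiter-Fluor, 30 min at 37C. Cells: MDA-kb2, 3,000/well, preincubated 5 hr. Compounds plus 0.5 nM R1881 final, 16 hr, 37C, 0% CO2.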

Test [18] in a line: A CellTox Green Cytotoxicity Assay to monitor cytotoxicity in HepG2 cells - 16 hour (AID 1224876). Further: nearly all actives have a fitted effect of over 45% in size. An outline of the steps: as §4
Test [19] is described as follows: A CellTox Green Cytotoxicity Assay to monitor cytotoxicity in HepG2 cells - 8 hour (AID 1224890). Further: nearly all actives have a fitted effect of over 45% in size. In a few lines:
as §4
On the % scale 0 is the no-effect control and ±100 the full control effect.

With `CCCC[n+]1ccccc1C`, the max response in [1] is 0.73% (inactive) [middle of 6 runs]. Also, the Potency result in [2], in test [3], in [4], in [5], in test [7] and in [8] was “inactive” in each case. Moreover, the Potency entry in [9], in [10], in test [11], in test [12], in test [13] and in test [14] was “inactive” in each case. The Potency result in test [15], in [16] and in test [17] was “inactive” in each case. In test [6], the result was inactive.
For the compound `CCCn1cc[n+](C)c1`, in [1], the max response was 9.61% (inactive) and -4.66% (inactive) and 2.37% (inactive). The Potency result in test [2], in test [18], in test [3], in test [4], in test [5] and in [7] was “inactive” throughout. In addition, the Potency result in test [8], in test [9], in test [10], in test [11], in test [12] and in test [13] was “inactive” each time. Besides, the Potency result in test [14], in test [15], in test [16] and in test [17] was “inactive” throughout. Moreover, in test [6], the call was inactive.
With `O=P1(N(CCCl)CCCl)NCCCO1` (centres undefined), in test [1], the max response is 4.44% (inactive) and 0.328% (inactive) and -5.68% (inactive). Further, the Potency result in [2], in test [18], in [3], in test [4], in [5] and in test [7] was “inactive” throughout. Also, the Potency result in test [8], in test [10], in test [11], in [12], in [13] and in [14] was “inactive” each time. In addition, the Potency result in [15], in [19], in [16] and in test [17] was “inactive” throughout. Besides, the call in test [6] was inactive.
On to `CCCCCCCCn1cc[n+](C)c1`, for which the Potency in test [1] was 3.46 µM (active) [middle of 4 runs]; in test [7] it was 21.7 µM (active) and inactive; in test [12], 3.86 µM (active) and 4.41 µM (active). Further, the Potency result in test [2], in test [18], in [3], in test [4], in test [5] and in [8] was “inactive” each time. In addition, the Potency result in [10], in [11], in test [13], in test [14], in test [15] and in [19] was “inactive” throughout. The Potency result in [16] was “inactive”. The outcome in [6] was inactive.
Regarding `CC[N+]1(C)CCCC1`, the Potency is 21.9 µM (active) in test [1]; “inactive and 24.6 µM (active)” in test [12]. Besides, in [1], the max response is 3.6% (inactive) [middle of 4 runs]. The Potency result in [2], in [3], in [4], in [5], in test [7] and in test [8] was “inactive” throughout. Further, the Potency result in [10], in test [11], in test [13], in test [14], in test [15] and in [16] was “inactive” throughout. In addition, the Potency entry in test [17] is “inactive”. For the same compound, in test [6], the compound was classed as inactive.
As to `CCNc1nc(Cl)nc(NCC)n1`, the max response in [1] was -0.397% (inactive) and 5.74% (inactive) and 5.58% (inactive). Further, the Potency result in test [2], in test [18], in [3], in test [4], in test [5] and in test [7] was “inactive” throughout. The Potency result in test [8], in [9], in test [10], in [11], in test [12] and in [13] was “inactive” throughout. For the same compound, the Potency result in [14], in [15], in [19], in [16] and in test [17] was “inactive” each time. For the same compound, in test [6], the compound was called inactive.
For `O=S(=O)(O)O`, the max response in test [1] was -2.52% (inactive) [middle of 6 runs]. Besides, the Potency entry in test [2], in test [18], in test [3], in [4], in test [5] and in test [7] was “inactive” in each case. Besides, the Potency result in [8], in test [10], in [11], in test [12], in test [13] and in test [14] was “inactive” in each case. Moreover, the Potency result in [15], in test [19], in [16] and in [17] was “inactive” throughout. In test [6], the result was inactive.
`CNC`: the max response in test [1] is 5.34% (inactive) and 10.3% (inactive). Also, the Potency result in test [2], in test [3], in test [4], in test [5], in test [7] and in test [8] was “inactive” each time. Besides, the Potency entry in [9], in test [10], in test [11], in test [12], in [13] and in [14] was “inactive” in each case. In addition, the Potency entry in test [15], in [19], in test [16] and in test [17] was “inactive” in each case. In addition, the compound was classed as inactive in [6].
As for `CC[n+]1ccccc1`, the Potency was 21.7 µM (active) in test [1]; “inactive and 49.1 µM (active)” in test [3]; “inactive and 30.4 µM (active)” in test [17]. For the same compound, the max response in [1] is 9.29% (inactive) [middle of 4 runs]. For the same compound, the Potency entry in test [2], in [18], in test [4], in [5], in [7] and in test [8] was “inactive” throughout. Also, the Potency result in test [9], in test [10], in test [11], in [12], in [13] and in test [14] was “inactive” each time. Further, the Potency entry in test [15] and in [16] was “inactive” throughout. Further, the compound was called inactive in test [6].
Consider `CCCC[n+]1ccccc1`, for which the Potency entry in test [2], in test [3], in test [4], in test [5], in test [7] and in test [8] was “inactive” each time. The Potency result in test [9], in test [10], in test [11], in test [12], in test [13] and in test [14] was “inactive” in each case. The Potency entry in [15], in [19], in test [16] and in test [17] was “inactive” each time. For the same compound, the compound was called inactive in test [6].
With `O=C(O)C(Cl)Cl`, in [1], the max response was 5.65% (inactive) [middle of 4 runs]. The Potency result in [2], in test [3], in test [4], in test [5], in [7] and in test [8] was “inactive” throughout. For the same compound, the Potency entry in test [10], in test [11], in test [12], in test [13], in test [14] and in test [15] was “inactive” each time. In addition, the Potency entry in test [16] and in test [17] was “inactive” each time. The compound was called inactive in [6].
